Outcome and AC50 data for 23 compounds are collected here from PubChem BioAssay (EPA / NIEHS).

The source made the active and inactive calls. How the source made its calls: active means hit-call score of the fitted dose curve at least 0.9, where 1 is the maximum; inactive means score below 0.9.

Settings in all cases: mRNA level, 48 h; actives raise or lower the signal
Read-out in test [1]: Cytochrome P450 (CYP1A2), CYP1A2 (gene 1544)
In words: LTEA_HepaRG_CYP1A2: Life Technologies and Expression Analysis (LTEA) Assay for Cytochrome P450 (CYP1A2) using HepaRG (AID 2283479). The method in brief: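 Differentiated human HepaRG cells in serum-free induction medium exposed 48 hours in duplicate to 8 half-log concentrations from 100 uM, 0.5% DMSO. CYP1A2 mRNA quantified by qRT-PCR, normalized to ACTB, GAPDH and POLR2A; bidirectional fitting versus DMSO.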

Read-out in test [2]: cysteine-aspartic acid protease (CASP8), CASP8 (gene 841)
In words: LTEA_HepaRG_CASP8: Life Technologies and Expression Analysis (LTEA) Assay for cysteine-aspartic acid protease (CASP8) using HepaRG (AID 2283480). The method in brief: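 Concentration-response in duplicate up to 100 uM (half-log steps, 0.5% DMSO) on differentiated HepaRG cultures for 48 h. Expression change of CASP8 mRNA is determined by TaqMan qRT-PCR with housekeeping-gene normalization.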

Read-out in the next test: CYP2C8 (gene 1558)
Kind of test: LTEA_HepaRG_CYP2C8: Life Technologies and Expression Analysis (LTEA) Assay for CYP2C8 using HepaRG (AID 2283483). The method in brief: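 This is a transcriptional endpoint in HepaRG cultures: 48 h exposure, highest concentration 100 uM. CYP2C8 mRNA is quantified by TaqMan qRT-PCR.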

Read-out in a further test: CYP2C9 (gene 1559)
Kind of test: LTEA_HepaRG_CYP2C9: Life Technologies and Expression Analysis (LTEA) Assay for CYP2C9 using HepaRG (AID 2283484). In a few lines: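 Eight-point concentration-response (highest 100 uM, half-log dilutions) in HepaRG cells for 48 h; CYP2C9 expression by qRT-PCR normalized to ACTB, GAPDH, POLR2A. Bidirectional fit, DMSO baseline.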

Read-out in a further test: CYP2E1 (gene 1571)
In words: LTEA_HepaRG_CYP2E1: Life Technologies and Expression Analysis (LTEA) Assay for CYP2E1 using HepaRG (AID 2283485). The method in brief: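 CYP2E1 transcript was measured by TaqMan qRT-PCR in human HepaRG cultures after 48 h chemical exposure (top 100 uM, half-log steps, 0.5% DMSO vehicle). Housekeeping-gene normalization; gain or loss fitted relative to DMSO baseline.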

Read-out in another test: CYP4A11 (gene 1579)
Kind of test: LTEA_HepaRG_CYP4A11: Life Technologies and Expression Analysis (LTEA) Assay for CYP4A11 using HepaRG (AID 2283486). In a few lines: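 Differentiated HepaRG cells, 48 h after plating, exposed in duplicate for 48 h to 8 half-log concentrations up to 100 uM in 0.5% DMSO in serum-free induction medium. CYP4A11 mRNA measured by TaqMan qRT-PCR, normalized to ACTB, GAPDH and POLR2A.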

Read-out in test [3]: Cytochrome P450 3A4 (Homo sapiens) (UniProt P08684)
In words: LTEA_HepaRG_CYP3A4: Life Technologies and Expression Analysis (LTEA) Assay for CYP3A4 using HepaRG (AID 2283487). In a few lines:
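HepaRG, 48 h exposure, 8-pt CRC from 100 uM (half-log), 0.5% DMSO, duplicates; serum-free induction medium. Readout: CYP3A4 mRNA, qRT-PCR, ACTB/GAPDH/POLR2A normalization. Bidirectional fit vs DMSO.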

Read-out in test [4]: DNA damage-inducible transcript 3 (DDIT3), DDIT3 (gene 1649)
Kind of test: LTEA_HepaRG_DDIT3: Life Technologies and Expression Analysis (LTEA) Assay for DNA damage-inducible transcript 3 (DDIT3) using HepaRG (AID 2283488). In a few lines: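 qRT-PCR readout (Fluidigm TaqMan), housekeeping-normalized to ACTB, GAPDH, POLR2A. HepaRG cells, 48 h exposure, 8-point half-log series from 100 uM in 0.5% DMSO, duplicates. Gain or loss of signal fitted against DMSO baseline.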

Chain of Cytochrome P450 3A4 (Homo sapiens) (P08684 whole entry, looked up): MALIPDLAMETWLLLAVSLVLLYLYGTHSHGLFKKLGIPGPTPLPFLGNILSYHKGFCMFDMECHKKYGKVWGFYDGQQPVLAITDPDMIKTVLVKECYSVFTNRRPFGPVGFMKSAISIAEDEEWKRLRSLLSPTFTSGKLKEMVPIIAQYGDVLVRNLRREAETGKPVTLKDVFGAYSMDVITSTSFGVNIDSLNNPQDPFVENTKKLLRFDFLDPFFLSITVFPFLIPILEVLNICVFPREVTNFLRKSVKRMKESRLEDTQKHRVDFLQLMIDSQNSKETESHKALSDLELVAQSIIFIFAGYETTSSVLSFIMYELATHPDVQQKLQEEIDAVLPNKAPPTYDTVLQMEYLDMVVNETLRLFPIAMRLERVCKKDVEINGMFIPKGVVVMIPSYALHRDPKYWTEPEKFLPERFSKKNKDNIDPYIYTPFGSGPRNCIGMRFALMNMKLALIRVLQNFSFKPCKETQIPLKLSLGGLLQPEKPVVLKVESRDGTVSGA

Regarding `CCCCCCCc1ccc(O)cc1`, the compound was classed as inactive (in test [1]; in test [2]; with CYP2C8 (gene 1558); with CYP2C9 (gene 1559); in the test with CYP2E1 (gene 1571); with CYP4A11 (gene 1579)). The compound was classed as inactive in test [3] and in test [4].
With `c1nc[nH]n1`, in test [1], the half-maximal activity concentration (AC50) was 0.109 µM (active). In addition, the call (in test [2]; with CYP2C8 (gene 1558); in the test with CYP2C9 (gene 1559); with CYP2E1 (gene 1571); with CYP4A11 (gene 1579); in test [3]) was inactive. Moreover, the compound was classed as inactive in test [4].
In the case of `Cc1ccc([N+](=O)[O-])cc1C`, the call (in test [1]; in test [2]; in the test with CYP2C8 (gene 1558); in the test with CYP2C9 (gene 1559); with CYP2E1 (gene 1571); with CYP4A11 (gene 1579)) was inactive. Also, the outcome in test [3] and in test [4] was inactive.
With `CCNc1nc(Cl)nc(NC(C)(C)C)n1`, the concentration at half-maximal activity (AC50) was 32.1 µM (active) in test [1]; 2.37 µM (active) with CYP2C8 (gene 1558); 26.6 µM (active) with CYP2E1 (gene 1571); 9.92 µM (active) with CYP4A11 (gene 1579); 2.11 µM (active) in test [3]. The compound was classed as inactive (in test [2]; with CYP2C9 (gene 1559); in test [4]).
On to `Cc1ccc(N)cc1N`, for which the AC50 in test [1] was 21.5 µM (active); with CYP2E1 (gene 1571) it was 18.6 µM (active). The outcome (in test [2]; in the test with CYP2C8 (gene 1558); with CYP2C9 (gene 1559); with CYP4A11 (gene 1579); in test [3]; in test [4]) was inactive.
On to `Cc1ccc(O)cc1C`, for which the call in test [2] and in test [4] was inactive.
Regarding `OCC1CO1` (stereo not drawn), the compound was called inactive (in test [1]; in test [2]; in the test with CYP2C8 (gene 1558); in the test with CYP2C9 (gene 1559); with CYP2E1 (gene 1571); with CYP4A11 (gene 1579)). Besides, the outcome in test [3] and in test [4] was inactive.
Take `CCC1(c2ccccc2)C(=O)N=C(O)NC1=O` (stereo not drawn): the compound was called inactive (in test [1]; in test [2]; in the test with CYP2C9 (gene 1559); with CYP2E1 (gene 1571); in test [4]). Also, the half-maximal activity concentration (AC50) (with CYP2C8 (gene 1558); in test [3]) was 50 µM (active) throughout.
In the case of `CC(C)(C)OOC(C)(C)C`, the compound was called inactive (in test [1]; in test [2]; with CYP2C8 (gene 1558); with CYP2C9 (gene 1559); in the test with CYP2E1 (gene 1571); with CYP4A11 (gene 1579)). For the same compound, the compound was called inactive in test [3] and in test [4].
Take `CCN(CC)c1ccccc1`: the AC50 in test [1] was 39 µM (active). The compound was classed as inactive (in test [2]; with CYP2C8 (gene 1558); in the test with CYP2C9 (gene 1559); with CYP2E1 (gene 1571); in the test with CYP4A11 (gene 1579); in test [3]). In addition, the result in test [4] was inactive.
For the compound `c1ccc(OP(Oc2ccccc2)Oc2ccccc2)cc1`, the call (in test [1]; in test [2]; with CYP2C8 (gene 1558); with CYP2C9 (gene 1559); with CYP2E1 (gene 1571); with CYP4A11 (gene 1579)) was inactive. For the same compound, the compound was classed as inactive in test [3] and in test [4].
For the compound `c1ccc2c(c1)Nc1ccccc1S2`, the AC50 is 82.8 µM (active) in test [1] and 66.2 µM (active) with CYP2E1 (gene 1571). Further, the compound was called inactive (in test [2]; with CYP2C8 (gene 1558); with CYP2C9 (gene 1559); with CYP4A11 (gene 1579); in test [3]; in test [4]).
Turning to `COCCOCCO`, the outcome (in test [1]; in test [2]; with CYP2C8 (gene 1558); with CYP2C9 (gene 1559); with CYP2E1 (gene 1571); with CYP4A11 (gene 1579)) was inactive. In addition, the outcome in test [4] was inactive.
For the compound `CCOC(=O)c1ccccc1C(=O)OCC`, the AC50 in test [1] was 83 µM (active). In addition, the compound was called inactive (in test [2]; with CYP2C8 (gene 1558); in the test with CYP2C9 (gene 1559); in the test with CYP2E1 (gene 1571); with CYP4A11 (gene 1579); in test [3]). Further, in test [4], the compound was classed as inactive.
For `ClC(Cl)c1ccccc1`, the compound was called inactive (in test [1]; in test [2]; in the test with CYP2C8 (gene 1558); in the test with CYP2C9 (gene 1559); with CYP2E1 (gene 1571); in the test with CYP4A11 (gene 1579)). Besides, the compound was called inactive in test [3] and in test [4].
As to `Cc1cccc(N)c1`, in test [1], the AC50 was 50.2 µM (active). For the same compound, the result (in test [2]; in the test with CYP2C8 (gene 1558); with CYP2C9 (gene 1559); in the test with CYP2E1 (gene 1571); with CYP4A11 (gene 1579); in test [3]) was inactive. Further, in test [4], the compound was called inactive.
`CC(C)(C)c1ccc(O)cc1`: the result in test [2] and in test [4] was inactive.
Consider `CCC(C)(C)c1ccc(O)cc1`, for which the compound was classed as inactive (in test [1]; in test [2]; with CYP2C8 (gene 1558); in the test with CYP2C9 (gene 1559); with CYP2E1 (gene 1571); in the test with CYP4A11 (gene 1579)). The compound was classed as inactive in test [3] and in test [4].
For `O=P(Oc1ccccc1)(Oc1ccccc1)Oc1ccccc1`, the AC50 in test [1] is 27.4 µM (active); in the test with CYP2C8 (gene 1558), 12.4 µM (active); in the test with CYP2E1 (gene 1571) it was 26.2 µM (active); in test [3] it was 3.44 µM (active); in test [4], 75.4 µM (active). Moreover, the outcome (in test [2]; in the test with CYP2C9 (gene 1559)) was inactive.
For the compound `O=[N+]([O-])c1ccccc1`, the outcome (in test [1]; in test [2]; with CYP2C8 (gene 1558); with CYP2C9 (gene 1559); with CYP2E1 (gene 1571); in the test with CYP4A11 (gene 1579)) was inactive. Further, the compound was classed as inactive in test [3] and in test [4].
With `O=P1(N(CCCl)CCCl)NCCCO1` (stereo not drawn), the compound was called inactive (in test [1]; in test [2]; with CYP2C8 (gene 1558); in the test with CYP2C9 (gene 1559); with CYP2E1 (gene 1571); in the test with CYP4A11 (gene 1579)). For the same compound, the call in test [3] and in test [4] was inactive.
On to `CCCN(CCC)c1c([N+](=O)[O-])cc(C(C)C)cc1[N+](=O)[O-]`, for which the concentration at half-maximal activity (AC50) is 27.3 µM (active) in test [1]; 13.2 µM (active) with CYP2C8 (gene 1558); 12.7 µM (active) with CYP2C9 (gene 1559); 67 µM (active) in the test with CYP2E1 (gene 1571); 81.2 µM (active) with CYP4A11 (gene 1579). The outcome in test [2] and in test [4] was inactive.
Take `CCOc1ccc(C(C)(C)COCc2cccc(Oc3ccccc3)c2)cc1`: the AC50 is 28 µM (active) in test [1]; 3.05 µM (active) with CYP2C8 (gene 1558); 26 µM (active) with CYP2E1 (gene 1571); 61.5 µM (active) with CYP4A11 (gene 1579); 4.91 µM (active) in test [3]. The compound was called inactive (in test [2]; with CYP2C9 (gene 1559); in test [4]).

For orientation: AC50 means the concentration at which the activity in the assay is half-maximal.
